# Test results from PubChem BioAssay (NCATS).
# Results filed as inconclusive are left out. Calls of active or inactive are those of the source. Unless noted, calls come from the whole dose curve.
# Columns and labels:
# [1] = target: Estrogen receptor (Homo sapiens) (UniProt P03372); assay: qHTS assay for small molecule agonists of estrogen receptor alpha signaling (AID 588514);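 note: 0% = vehicle only and 100% = reference agonist; nearly all actives have a fitted effect of over 70% in size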
# In short: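 Reporter-gene assay. […] controls beta-lactamase in HEK 293 GripTite cells; after 18 hrs with compound, CCF4 substrate is added for 2 hrs and fluorescence is read.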
# [2] = target: Glucocorticoid receptor (Homo sapiens) (UniProt P04150); assay: qHTS assay for small molecule agonists of glucocorticoid receptor signaling (AID 588532; active = well fitted curve in the direction sought with a large enough effect in the signal ratio, with a control signal flat; the % refers to the signal ratio;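 note: 100% = dexamethasone at 0.1 µM and 0% = DMSO only wells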); conditions: HeLa MMTV-bla, beta-lactamase ratio, agonist, 18 h; stronger effect = higher value; percent of dexamethasone control, DMSO zero
# Sequence of Glucocorticoid receptor (Homo sapiens) (P04150 whole entry, looked up): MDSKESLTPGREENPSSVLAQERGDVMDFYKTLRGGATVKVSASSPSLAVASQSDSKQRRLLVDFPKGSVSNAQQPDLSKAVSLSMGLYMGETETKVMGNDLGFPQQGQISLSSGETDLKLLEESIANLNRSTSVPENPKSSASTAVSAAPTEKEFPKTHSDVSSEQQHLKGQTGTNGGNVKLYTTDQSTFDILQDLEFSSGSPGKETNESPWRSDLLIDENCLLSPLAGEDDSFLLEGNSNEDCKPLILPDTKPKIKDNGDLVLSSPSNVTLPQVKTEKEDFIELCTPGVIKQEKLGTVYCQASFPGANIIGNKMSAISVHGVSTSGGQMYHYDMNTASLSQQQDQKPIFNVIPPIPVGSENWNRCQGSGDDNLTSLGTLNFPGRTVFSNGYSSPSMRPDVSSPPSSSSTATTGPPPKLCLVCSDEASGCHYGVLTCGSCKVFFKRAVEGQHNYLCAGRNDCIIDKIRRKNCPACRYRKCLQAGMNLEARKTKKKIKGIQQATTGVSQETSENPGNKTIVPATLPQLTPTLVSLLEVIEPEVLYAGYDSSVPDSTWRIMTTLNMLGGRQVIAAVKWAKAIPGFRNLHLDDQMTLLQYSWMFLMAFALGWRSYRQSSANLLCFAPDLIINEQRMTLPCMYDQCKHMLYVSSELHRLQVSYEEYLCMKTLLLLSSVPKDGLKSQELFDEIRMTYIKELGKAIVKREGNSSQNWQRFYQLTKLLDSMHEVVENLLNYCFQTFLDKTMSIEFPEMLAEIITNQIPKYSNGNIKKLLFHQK
# In short: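 Quantitative HTS using CellSensor MMTV-bla HeLa cells in charcoal/dextran-treated serum; compounds tested up to 92 uM. After 18 h at 37 C, CCF4 dye reported reporter induction.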
# [3] = target: Glucocorticoid receptor (Homo sapiens) (UniProt P04150); assay: qHTS assay for small molecule antagonists of glucocorticoid receptor signaling (AID 588533; active = well fitted inhibition curve with a large enough effect in the signal ratio, with a control signal flat, not every such curve was filed as active; the % refers to the signal ratio;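 note: cells stimulated with 2 nM dexamethasone as agonist; % is set by controls: 0 for no effect and ±100 for the full control effect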)
# In short: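 Antagonist-mode qHTS: compound titrations added to GRE-bla HeLa cells, then dexamethasone 2 nM final; 18 h, 37 C. CCF4 FRET fluorescence normalized to dexamethasone and DMSO; IC50 from Hill fit.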
# [4] = qHTS assay for small molecule antagonists of peroxisome proliferator-activated receptor delta signaling (AID 588535); conditions: HEK293T PPARd-UAS-bla, beta-lactamase FRET ratio, 18 h; 460 nm channel;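 note: cells co-treated with a PPAR-delta agonist as stimulator during compound exposure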
# In short: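 Cell-based beta-lactamase assay in antagonist mode: 4000 HEK293T PPAR-delta-UAS-bla cells per well, 5 hr preincubation then 18 hr compound incubation at 37 C. IC50 obtained by Hill equation fitting.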
# [5] = target: Peroxisome proliferator-activated receptor gamma (Homo sapiens) (UniProt P37231); assay: qHTS assay for small molecule agonists of peroxisome proliferator-activated receptor gamma signaling (AID 588536; active = well fitted curve in the direction sought with a large enough effect in the signal ratio, with a control signal flat, not every such curve was filed as active; the % refers to the signal ratio;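 note: 0% = DMSO basal wells and 100% = rosiglitazone at 2 µM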)
# Sequence of Peroxisome proliferator-activated receptor gamma (Homo sapiens) (P37231 whole entry, looked up): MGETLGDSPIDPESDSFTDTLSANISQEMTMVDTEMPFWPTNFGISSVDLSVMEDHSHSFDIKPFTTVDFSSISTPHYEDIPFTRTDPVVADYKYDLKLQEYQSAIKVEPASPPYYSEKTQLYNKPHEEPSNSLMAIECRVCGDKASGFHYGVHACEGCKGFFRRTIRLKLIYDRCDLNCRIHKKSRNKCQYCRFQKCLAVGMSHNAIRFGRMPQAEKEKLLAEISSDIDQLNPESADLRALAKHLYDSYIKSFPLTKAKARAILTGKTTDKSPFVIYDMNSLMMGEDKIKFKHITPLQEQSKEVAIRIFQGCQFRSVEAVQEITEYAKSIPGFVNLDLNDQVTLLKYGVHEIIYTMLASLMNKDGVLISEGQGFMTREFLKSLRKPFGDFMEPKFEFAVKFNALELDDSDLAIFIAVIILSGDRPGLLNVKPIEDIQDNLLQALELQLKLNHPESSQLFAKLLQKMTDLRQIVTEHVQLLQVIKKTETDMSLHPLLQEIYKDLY
# In short: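 HEK293 UAS-bla reporter line, 1% charcoal/dextran FBS; titration, 16 h, 37 C; CCF4 loading 2 h RT; fluorescence 460/530 nm. Normalized to rosiglitazone 2 uM = 100%, DMSO = 0%.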
# [6] = target: Vitamin D3 receptor (Homo sapiens) (UniProt P11473); assay: qHTS assay for small molecule agonists of vitamin D receptor signaling (AID 588543);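 note: 0% = DMSO basal and 100% = reference agonist control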
# Sequence of Vitamin D3 receptor (Homo sapiens) (P11473 whole entry, looked up): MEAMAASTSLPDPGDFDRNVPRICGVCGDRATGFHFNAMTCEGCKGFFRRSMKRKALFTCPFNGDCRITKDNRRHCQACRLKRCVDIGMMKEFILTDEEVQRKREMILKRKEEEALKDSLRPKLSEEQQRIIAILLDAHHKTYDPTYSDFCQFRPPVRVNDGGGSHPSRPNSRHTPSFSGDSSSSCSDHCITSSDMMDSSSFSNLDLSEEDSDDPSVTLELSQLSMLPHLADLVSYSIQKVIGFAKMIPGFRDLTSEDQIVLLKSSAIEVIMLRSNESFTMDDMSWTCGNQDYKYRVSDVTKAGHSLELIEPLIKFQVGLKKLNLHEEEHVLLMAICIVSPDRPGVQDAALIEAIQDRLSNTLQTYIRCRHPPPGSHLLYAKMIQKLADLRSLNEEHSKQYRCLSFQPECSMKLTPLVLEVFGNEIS
# In short: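 Reporter cells (HEK293T, VDR-UAS-bla) were seeded in medium with 2% charcoal-stripped serum and incubated 5 h, then compounds in concentration series were added for 16 h at 37 °C. Stimulation was scaled between DMSO basal and 50 nM 1α,25-dihydroxyvitamin D3.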
# [7] = qHTS assay for small molecule agonists of retinoid X receptor alpha signaling (AID 588544); conditions: HEK293T RXRa-UAS-bla, beta-lactamase reporter, 18 h; 530 nm emission; note: potency is the fitted concentration of half-maximal effect;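 for activation: 0% = DMSO basal wells and 100% = reference agonist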
# [8] = target: Retinoic acid receptor RXR-alpha (Homo sapiens) (UniProt P19793); assay: as above
# Sequence of Retinoic acid receptor RXR-alpha (Homo sapiens) (P19793 whole entry, looked up): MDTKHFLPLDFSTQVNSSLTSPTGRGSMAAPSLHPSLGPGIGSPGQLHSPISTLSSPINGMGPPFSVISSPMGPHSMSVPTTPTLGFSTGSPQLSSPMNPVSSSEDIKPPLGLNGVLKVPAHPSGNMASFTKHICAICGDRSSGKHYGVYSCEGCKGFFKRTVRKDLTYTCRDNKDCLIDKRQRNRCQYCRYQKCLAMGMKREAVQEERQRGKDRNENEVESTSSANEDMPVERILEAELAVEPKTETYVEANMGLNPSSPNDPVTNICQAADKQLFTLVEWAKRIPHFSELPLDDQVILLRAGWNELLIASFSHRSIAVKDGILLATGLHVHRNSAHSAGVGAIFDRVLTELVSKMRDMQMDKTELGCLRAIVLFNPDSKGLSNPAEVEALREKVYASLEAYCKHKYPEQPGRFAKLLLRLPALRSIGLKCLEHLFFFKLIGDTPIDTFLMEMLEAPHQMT
# [9] = target: Thyroid hormone receptor beta (Homo sapiens) (UniProt P10828); assay: qHTS assay for small molecule agonists of thyroid hormone receptor beta signaling (AID 588545);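 note: 0% = DMSO only and 100% = 10 nM T3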
# Sequence of Thyroid hormone receptor beta (Homo sapiens) (P10828 whole entry, looked up): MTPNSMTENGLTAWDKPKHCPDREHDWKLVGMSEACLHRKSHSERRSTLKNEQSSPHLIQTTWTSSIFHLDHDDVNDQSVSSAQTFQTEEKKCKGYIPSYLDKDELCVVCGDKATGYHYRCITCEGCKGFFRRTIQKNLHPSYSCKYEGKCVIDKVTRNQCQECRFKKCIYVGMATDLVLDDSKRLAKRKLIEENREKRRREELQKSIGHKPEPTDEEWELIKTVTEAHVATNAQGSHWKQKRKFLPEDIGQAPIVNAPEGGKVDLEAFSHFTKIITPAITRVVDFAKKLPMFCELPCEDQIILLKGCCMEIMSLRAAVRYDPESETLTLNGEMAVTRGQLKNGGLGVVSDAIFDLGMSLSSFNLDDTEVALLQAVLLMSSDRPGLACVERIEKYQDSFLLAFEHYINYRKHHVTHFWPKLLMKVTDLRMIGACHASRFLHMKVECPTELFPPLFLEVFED
# In short: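 Beta-lactamase reporter activity under TR response element control is measured in HEK 293 cells after 18 hrs compound exposure. Signal is ratiometric CCF4 fluorescence, 460/530 nm.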
# [10] = qHTS assay for small molecule antagonists of retinoid X receptor alpha signaling (AID 588546; active = well fitted inhibition curve with a large enough effect in the signal ratio, with a control signal flat, not every such curve was filed as active; the % refers to the signal ratio;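 note: cells stimulated with 9-cis-retinoic acid as agonist; % is set by controls: 0 for no effect and ±100 for the full control effect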); conditions: HEK293T RXRa-UAS-bla, beta-lactamase ratio, antagonist mode; measured here: W530 green channel, cytotoxicity proxy
# In short: (§1)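 Beta-lactamase reporter inhibition, read as CCF4 fluorescence ratio (ex 405, em 460/530 nm) after 2 h at RT. HEK293T UAS-bla cells, 2500/well, were stimulated with 9-cis-RA at 500 or 100 nM final alongside test compound for 18 h at 37 C.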
# [11] = target: Retinoic acid receptor RXR-alpha (Homo sapiens) (UniProt P19793); assay: as above; conditions: HEK293T RXRa-UAS-bla, beta-lactamase ratio, antagonist mode
# In short: as §1
# [12] = target: Thyroid hormone receptor beta (Homo sapiens) (UniProt P10828); assay: qHTS assay for small molecule antagonists of thyroid hormone receptor beta signaling (AID 588547; active = well fitted inhibition curve with a large enough effect in the signal ratio, with a control signal flat, not every such curve was filed as active; the % refers to the signal ratio;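 note: cells stimulated with 0.4 nM T3 agonist during compound exposure; series mostly up to about 77 µM; % is set by controls: 0 for no effect and ±100 for the full control effect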); conditions: TR-UAS-bla HEK293, beta-lactamase ratio, antagonist mode, 18 h
# In short: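 Inhibition of T3-driven (0.4nM final) beta-lactamase reporter activity was measured over 0.59 nM to 92 uM compound after 18 h at 37 C. The cells were GripTite HEK293 TR-UAS-bla in charcoal/dextran-stripped serum, with CCF4 ratio read-out and IC50 from Hill fits.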
# [13] = qHTS assay for environmental chemicals that activate the Aryl hydrocarbon Receptor (AhR) signaling pathway (AID 651777; active = well fitted curve in the direction sought with a large enough effect; an effect the other way counts as inactive or inconclusive; note: % of control where 0% means no effect; nearly all actives have a fitted effect of over 15% in size); conditions: 1A2-DRE human hepatoma cells, luciferase, 24 h; activation: stronger effect = higher value
# In short: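 Luminescence read-out: One-Glo added for 30 min at RT after 24 hr compound treatment (37 C, 5% CO2) of human hepatoma cells expressing a DRE/CYP1A2 promoter–luciferase reporter; increased signal indicates AhR activation.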
# [14] = qHTS assay for small molecule agonists of the antioxidant response element (ARE) signaling pathway measured by Nrf2-dependant transcriptional activity (AID 720636; active = well fitted curve in the direction sought with a large enough effect in the repeat runs; an effect the other way counts as inactive or inconclusive;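 note: HepG2 cells with an ARE-driven luciferase reporter; % of control where 0% means no effect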)
# In short: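 HepG2 ARE-luc reporter line, 1% dialyzed FBS; 6 hr attachment at 37 C, compound pinned in, 16 hr at 37 C/5% CO2; ONE-Glo, 30 min RT, luminescence read.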
# [15] = qHTS assay for small molecule agonists of the antioxidant response element (ARE) signaling pathway measured by Nrf2-dependant transcriptional activity - cell viability counter screen (AID 720653; active = well fitted curve in the direction sought with a large enough effect in the repeat runs; an effect the other way counts as inactive or inconclusive; note: % is set by controls: 0 for no effect and ±100 for the full control effect); conditions: ARE-bla HepG2 viability, CellTiter-Glo ATP luminescence, 16 h; max response: stronger effect = lower value
# In short: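 Cytotoxicity counter screen: intracellular ATP quantified by CellTiter-Glo luminescence in the same ARE-bla HepG2 plates, after 16 h compound exposure and a 2 h beta-lactamase substrate step.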
# [16] = qHTS assay for cell viability of the p53RE-bla HCT-116 cell line (AID 743292; active = well fitted curve in the direction sought with a large enough effect; an effect the other way counts as inactive or inconclusive; note: % is set by controls: 0 for no effect and ±100 for the full control effect; nearly all actives have a fitted effect of over 55% in size)
# In short: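 Luminescent ATP quantitation (CellTiter-Glo) served as the viability read-out; reagent was added after 16 h compound exposure at 37 C and read after 30 min at room temperature. Cells: p53RE-bla HCT-116, 4,000 per well.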
# [17] = target: Nuclear receptor subfamily 1 group I member 2 (Rattus norvegicus) (UniProt Q9R1A7); assay: qHTS assay for small molecule activators of the rat pregnane X receptor (rPXR) signaling pathway (AID 651751; call rule not given here; note: 0% is about no effect); conditions: rPXR reporter cells, luciferase (One-Glo), 24 h
# Sequence of Nuclear receptor subfamily 1 group I member 2 (Rattus norvegicus) (Q9R1A7 whole entry, looked up): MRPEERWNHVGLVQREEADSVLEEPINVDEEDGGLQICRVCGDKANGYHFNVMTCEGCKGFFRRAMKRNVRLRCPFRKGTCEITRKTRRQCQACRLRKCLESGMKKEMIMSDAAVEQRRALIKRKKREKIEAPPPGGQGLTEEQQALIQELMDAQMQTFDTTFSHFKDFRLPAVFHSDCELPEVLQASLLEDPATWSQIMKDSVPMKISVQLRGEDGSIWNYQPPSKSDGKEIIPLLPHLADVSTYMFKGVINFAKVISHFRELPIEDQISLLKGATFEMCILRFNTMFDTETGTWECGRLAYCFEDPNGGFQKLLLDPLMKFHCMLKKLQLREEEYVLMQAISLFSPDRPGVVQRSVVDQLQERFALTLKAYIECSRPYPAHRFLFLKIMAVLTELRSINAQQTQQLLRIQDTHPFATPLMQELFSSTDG
# [18] = qHTS assay for small molecule activators of the human pregnane X receptor (PXR) signaling pathway (AID 720659; call rule not given here; note: 0% is about no effect)
# [19] = target: Peroxisome proliferator-activated receptor alpha (Homo sapiens) (UniProt Q07869); assay: qHTS assay for small molecule agonists of the peroxisome proliferator-activated receptor alpha (PPARalpha) signaling pathway (AID 651778; active = well fitted curve in the direction sought with a large enough effect; an effect the other way counts as inactive or inconclusive; note: % of control where 0% means no effect); conditions: PathHunter PPARalpha complementation, chemiluminescence, 6 h; max response: stronger effect = higher value
# Sequence of Peroxisome proliferator-activated receptor alpha (Homo sapiens) (Q07869 whole entry, looked up): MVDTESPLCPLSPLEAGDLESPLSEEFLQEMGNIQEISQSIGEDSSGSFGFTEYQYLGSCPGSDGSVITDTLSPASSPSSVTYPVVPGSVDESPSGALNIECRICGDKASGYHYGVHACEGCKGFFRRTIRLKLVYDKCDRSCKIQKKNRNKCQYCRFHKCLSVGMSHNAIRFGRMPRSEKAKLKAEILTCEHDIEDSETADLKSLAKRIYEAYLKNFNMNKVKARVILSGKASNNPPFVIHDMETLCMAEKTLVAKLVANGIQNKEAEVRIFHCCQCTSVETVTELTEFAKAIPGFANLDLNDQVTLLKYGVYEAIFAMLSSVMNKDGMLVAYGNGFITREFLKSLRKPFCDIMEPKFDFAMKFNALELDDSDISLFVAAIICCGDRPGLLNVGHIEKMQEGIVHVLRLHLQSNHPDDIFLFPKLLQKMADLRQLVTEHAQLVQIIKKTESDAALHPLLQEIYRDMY
# In short: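 Chemiluminescence from complemented enzyme reported PPARalpha activation in cells after 6 hr of compound treatment at 37 C. The detection reagent was incubated for 60 min at room temperature, and compounds were scored as agonists.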
# [20] = qHTS assay for cell viability of HEK293 cells (AID 743288; active = well fitted curve in the direction sought with a large enough effect; an effect the other way counts as inactive or inconclusive; note: % is set by controls: 0 for no effect and ±100 for the full control effect; nearly all actives have a fitted effect of over 50% in size); conditions: ATP luminescence (CellTiter-Glo), 18 h; max response: stronger effect = lower value
# In short: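 HEK293 parental, 2,000 cells/well; ≥5 h pre-incubation 37 C; pintool compound addition; 18 h, 37 C; CellTiter-Glo 30 min RT; luminescence read.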
# Sequence of Estrogen receptor (Homo sapiens) (P03372 whole entry, looked up): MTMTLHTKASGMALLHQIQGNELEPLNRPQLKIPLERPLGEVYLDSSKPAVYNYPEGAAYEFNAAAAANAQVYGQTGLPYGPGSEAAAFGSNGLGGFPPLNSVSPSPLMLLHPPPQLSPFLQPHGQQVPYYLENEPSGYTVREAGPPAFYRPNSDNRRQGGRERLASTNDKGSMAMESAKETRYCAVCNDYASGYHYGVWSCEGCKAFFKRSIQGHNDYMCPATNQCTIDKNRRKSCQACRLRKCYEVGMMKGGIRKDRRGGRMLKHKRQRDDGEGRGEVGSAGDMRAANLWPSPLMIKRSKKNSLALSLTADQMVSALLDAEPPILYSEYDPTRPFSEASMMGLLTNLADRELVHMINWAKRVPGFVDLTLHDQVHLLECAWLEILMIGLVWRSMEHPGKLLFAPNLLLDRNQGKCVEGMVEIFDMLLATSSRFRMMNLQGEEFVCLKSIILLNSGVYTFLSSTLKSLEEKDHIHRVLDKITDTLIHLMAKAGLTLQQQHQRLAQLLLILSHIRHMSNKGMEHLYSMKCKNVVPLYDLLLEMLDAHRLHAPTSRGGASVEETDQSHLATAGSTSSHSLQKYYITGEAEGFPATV
Compound,Potency [1],activation [2],Potency [3],max response [4] [%],outcome [5],outcome [6],max response [7] [%],Potency [8],Potency [9],max response [10] [%],max response [11],activity change % (negative = inhibition) [12],activation [13],Potency [14],max response [15],Potency [16],max response [17],outcome [18],max response [19],max response [20]
O=C(O)CN(CCO)CCN(CC(=O)O)CC(=O)O,inactive,-10.4% (inactive),inactive,6.54,inactive,inactive,-15.4,inactive,inactive,-2.45,-2.39% (inactive),-8.14% (inactive),-0.73% (inactive),inactive,-1.05% (inactive),inactive,1.3% (inactive),inactive,–,–
C[Si](C)(C)N[Si](C)(C)C,–,-9.44% (inactive),inactive,–,inactive,inactive,-0.733,inactive,inactive,-10.7,1.24% (inactive),-1.93% (inactive),–,inactive,1.14% (inactive),inactive,–,–,-0.0059% (inactive),-5.89% (inactive)
CCCCCCCCCC(C)=O,inactive,-12.1% (inactive),inactive,26.8,inactive,inactive,-16.2,inactive,inactive,-6.07,-4.81% (inactive),-10.7% (inactive),0.0383% (inactive),inactive,-10.8% (inactive),inactive,-2.12% (inactive),inactive,0.198% (inactive),-5.17% (inactive)
c1ccc2cc3c(ccc4ccccc43)cc2c1,–,–,–,–,–,–,4.49,inactive,inactive,-11.9,-3.27% (inactive),-17.7% (inactive),–,–,-18.2% (inactive),inactive,–,–,-0.566% (inactive),-8% (inactive)
Cn1sccc1=O,–,2.87% (inactive),inactive,-3.21,inactive,inactive,–,–,–,-13.8,7.99% (inactive),-11.2% (inactive),-0.202% (inactive),–,-9.28% (inactive),inactive,–,–,-2.31% (inactive),–
CC(C)CCCCCCc1ccc(OCCOCCO)cc1,–,–,–,–,–,–,-48.7,3.55 µM (active),–,–,–,–,-9.42% (inactive),inactive,-4.66% (inactive),–,-16.1% (inactive),–,–,–
COc1ccc(OC)c(OC)c1,–,0.211% (inactive),–,–,inactive,inactive,-0.39,inactive,inactive,-10,2.37% (inactive),7.13% (inactive),–,inactive,7.1% (inactive),–,3.06% (inactive),inactive,0.14% (inactive),-1.79% (inactive)
